According to ChEMBL document CHEMBL1961873, “Compounds: GSK PKIS; Assays: Nanosyn kinase panel” (2012):

Assays:
[1] = target: Serine/threonine-protein kinase MARK2 (Homo sapiens) (UniProt Q7KZI7); settings: at 1 µM
[2] = target: PAS domain-containing serine/threonine-protein kinase (Homo sapiens) (UniProt Q96RG2); settings: at 0.1 µM
[3] = target: PAS domain-containing serine/threonine-protein kinase (Homo sapiens) (UniProt Q96RG2); settings: at 1 µM
[4] = target: Phosphorylase b kinase gamma catalytic chain, skeletal muscle/heart isoform (Homo sapiens) (UniProt Q16816); settings: at 0.1 µM
Phosphorylase b kinase gamma catalytic chain, skeletal muscle/heart isoform (Homo sapiens), sequence (Q16816 whole entry, looked up, canonical isoform): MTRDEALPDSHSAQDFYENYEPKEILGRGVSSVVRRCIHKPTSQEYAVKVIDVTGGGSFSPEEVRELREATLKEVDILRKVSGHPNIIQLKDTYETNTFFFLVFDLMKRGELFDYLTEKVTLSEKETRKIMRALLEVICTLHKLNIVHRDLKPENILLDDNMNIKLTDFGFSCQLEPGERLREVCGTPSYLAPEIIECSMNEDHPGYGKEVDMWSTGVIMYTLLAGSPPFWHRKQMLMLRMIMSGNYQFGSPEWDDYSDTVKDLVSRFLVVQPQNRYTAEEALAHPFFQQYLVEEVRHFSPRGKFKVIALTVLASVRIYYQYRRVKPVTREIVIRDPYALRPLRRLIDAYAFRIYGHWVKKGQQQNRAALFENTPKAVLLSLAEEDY

[5] = target: Phosphorylase b kinase gamma catalytic chain, skeletal muscle/heart isoform (Homo sapiens) (UniProt Q16816); settings: at 1 µM
[6] = target: T1, Phosphorylase b kinase gamma catalytic chain, liver/testis isoform (Homo sapiens) (UniProt P15735); settings: at 0.1 µM
T1 sequence (whole entry): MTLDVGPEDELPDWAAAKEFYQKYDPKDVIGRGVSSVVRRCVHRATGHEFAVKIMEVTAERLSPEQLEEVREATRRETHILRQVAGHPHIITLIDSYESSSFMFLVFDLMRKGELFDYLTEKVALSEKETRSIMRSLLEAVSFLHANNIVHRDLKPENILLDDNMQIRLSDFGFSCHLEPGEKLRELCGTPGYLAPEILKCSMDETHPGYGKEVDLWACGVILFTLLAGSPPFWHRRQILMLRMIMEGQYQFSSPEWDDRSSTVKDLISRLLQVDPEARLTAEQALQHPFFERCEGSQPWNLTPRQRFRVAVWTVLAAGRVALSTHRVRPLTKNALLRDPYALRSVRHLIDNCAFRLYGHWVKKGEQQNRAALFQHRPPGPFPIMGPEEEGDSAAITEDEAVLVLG

[7] = target: T1, Phosphorylase b kinase gamma catalytic chain, liver/testis isoform (Homo sapiens); settings: at 1 µM
[8] = target: Serine/threonine-protein kinase pim-1 (Homo sapiens) (UniProt P11309); settings: at 0.1 µM
Serine/threonine-protein kinase pim-1 (Homo sapiens), sequence (P11309 whole entry, looked up): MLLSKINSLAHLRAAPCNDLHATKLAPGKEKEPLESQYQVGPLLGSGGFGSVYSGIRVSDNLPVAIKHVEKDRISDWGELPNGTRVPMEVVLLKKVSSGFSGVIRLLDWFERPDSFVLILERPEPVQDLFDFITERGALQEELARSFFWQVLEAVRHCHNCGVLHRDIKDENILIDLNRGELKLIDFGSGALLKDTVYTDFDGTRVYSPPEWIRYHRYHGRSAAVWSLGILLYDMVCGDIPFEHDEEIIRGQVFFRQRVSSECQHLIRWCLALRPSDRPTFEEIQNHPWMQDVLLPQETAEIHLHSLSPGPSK

[9] = target: Serine/threonine-protein kinase pim-1 (Homo sapiens) (UniProt P11309); settings: at 1 µM
[10] = target: Serine/threonine-protein kinase pim-2 (Homo sapiens) (UniProt Q9P1W9); settings: at 0.1 µM
Serine/threonine-protein kinase pim-2 (Homo sapiens), sequence (Q9P1W9 whole entry, looked up): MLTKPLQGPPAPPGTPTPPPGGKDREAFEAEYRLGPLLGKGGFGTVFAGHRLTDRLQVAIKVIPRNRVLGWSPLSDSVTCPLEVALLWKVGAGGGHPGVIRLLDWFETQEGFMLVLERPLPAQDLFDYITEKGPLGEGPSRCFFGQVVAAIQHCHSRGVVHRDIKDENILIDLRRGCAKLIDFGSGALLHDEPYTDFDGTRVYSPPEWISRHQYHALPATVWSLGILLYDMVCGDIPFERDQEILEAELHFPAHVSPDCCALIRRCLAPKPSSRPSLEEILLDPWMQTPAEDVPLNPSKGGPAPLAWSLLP

[11] = target: Serine/threonine-protein kinase pim-2 (Homo sapiens) (UniProt Q9P1W9); settings: at 1 µM
[12] = target: Serine/threonine-protein kinase pim-3 (Homo sapiens) (UniProt Q86V86); settings: at 0.1 µM
[13] = target: Serine/threonine-protein kinase pim-3 (Homo sapiens) (UniProt Q86V86); settings: at 1 µM
[14] = target: T2, MAP kinase-activated protein kinase 5 (Homo sapiens) (UniProt Q8IW41); settings: at 0.1 µM
T2 sequence (whole entry): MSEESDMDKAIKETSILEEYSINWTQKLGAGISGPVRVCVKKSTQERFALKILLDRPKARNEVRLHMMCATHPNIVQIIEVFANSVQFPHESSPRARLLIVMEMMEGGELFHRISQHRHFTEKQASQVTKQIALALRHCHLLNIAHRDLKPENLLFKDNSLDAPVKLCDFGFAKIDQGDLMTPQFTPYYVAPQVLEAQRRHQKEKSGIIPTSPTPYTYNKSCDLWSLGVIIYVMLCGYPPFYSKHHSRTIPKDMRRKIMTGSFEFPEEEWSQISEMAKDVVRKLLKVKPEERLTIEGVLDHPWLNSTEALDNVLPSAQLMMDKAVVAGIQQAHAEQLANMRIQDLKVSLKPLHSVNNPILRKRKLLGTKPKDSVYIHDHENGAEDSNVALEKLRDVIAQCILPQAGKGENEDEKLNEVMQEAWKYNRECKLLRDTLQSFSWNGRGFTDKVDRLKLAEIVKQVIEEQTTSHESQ

[15] = target: T2, MAP kinase-activated protein kinase 5 (Homo sapiens); settings: at 1 µM
[16] = target: Serine/threonine-protein kinase SIK1 (Homo sapiens) (UniProt P57059); settings: at 0.1 µM
Serine/threonine-protein kinase SIK1 (Homo sapiens), sequence (P57059 whole entry): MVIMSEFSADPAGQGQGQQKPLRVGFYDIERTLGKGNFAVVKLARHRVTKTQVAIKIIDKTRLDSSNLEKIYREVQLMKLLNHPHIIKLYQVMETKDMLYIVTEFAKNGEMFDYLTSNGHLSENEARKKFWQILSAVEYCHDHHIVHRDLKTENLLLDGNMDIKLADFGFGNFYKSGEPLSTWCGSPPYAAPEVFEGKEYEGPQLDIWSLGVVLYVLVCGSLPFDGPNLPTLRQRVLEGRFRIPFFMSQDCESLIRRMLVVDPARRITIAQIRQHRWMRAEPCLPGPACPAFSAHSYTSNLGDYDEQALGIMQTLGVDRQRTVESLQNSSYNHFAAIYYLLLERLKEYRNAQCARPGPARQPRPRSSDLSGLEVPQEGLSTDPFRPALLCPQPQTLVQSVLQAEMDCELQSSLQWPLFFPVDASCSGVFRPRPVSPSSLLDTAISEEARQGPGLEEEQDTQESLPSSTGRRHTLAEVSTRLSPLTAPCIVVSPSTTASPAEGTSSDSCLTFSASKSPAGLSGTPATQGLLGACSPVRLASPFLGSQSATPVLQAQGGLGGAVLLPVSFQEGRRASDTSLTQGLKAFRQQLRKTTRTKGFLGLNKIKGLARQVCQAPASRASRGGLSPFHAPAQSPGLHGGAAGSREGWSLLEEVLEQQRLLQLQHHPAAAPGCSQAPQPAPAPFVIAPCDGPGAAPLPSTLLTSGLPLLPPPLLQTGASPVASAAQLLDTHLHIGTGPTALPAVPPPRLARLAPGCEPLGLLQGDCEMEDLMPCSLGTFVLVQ

[17] = target: Serine/threonine-protein kinase SIK1 (Homo sapiens) (UniProt P57059); settings: at 1 µM
[18] = target: Serine/threonine-protein kinase SIK2 (Homo sapiens) (UniProt Q9H0K1); settings: at 0.1 µM
[19] = target: Serine/threonine-protein kinase SIK2 (Homo sapiens) (UniProt Q9H0K1); settings: at 1 µM
[20] = target: T3, Serine/threonine-protein kinase TBK1 (Homo sapiens) (UniProt Q9UHD2); settings: at 0.1 µM;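 further: values are the mean TBK1 inhibition, taken from the GSK PKIS screening data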
T3 sequence (whole entry): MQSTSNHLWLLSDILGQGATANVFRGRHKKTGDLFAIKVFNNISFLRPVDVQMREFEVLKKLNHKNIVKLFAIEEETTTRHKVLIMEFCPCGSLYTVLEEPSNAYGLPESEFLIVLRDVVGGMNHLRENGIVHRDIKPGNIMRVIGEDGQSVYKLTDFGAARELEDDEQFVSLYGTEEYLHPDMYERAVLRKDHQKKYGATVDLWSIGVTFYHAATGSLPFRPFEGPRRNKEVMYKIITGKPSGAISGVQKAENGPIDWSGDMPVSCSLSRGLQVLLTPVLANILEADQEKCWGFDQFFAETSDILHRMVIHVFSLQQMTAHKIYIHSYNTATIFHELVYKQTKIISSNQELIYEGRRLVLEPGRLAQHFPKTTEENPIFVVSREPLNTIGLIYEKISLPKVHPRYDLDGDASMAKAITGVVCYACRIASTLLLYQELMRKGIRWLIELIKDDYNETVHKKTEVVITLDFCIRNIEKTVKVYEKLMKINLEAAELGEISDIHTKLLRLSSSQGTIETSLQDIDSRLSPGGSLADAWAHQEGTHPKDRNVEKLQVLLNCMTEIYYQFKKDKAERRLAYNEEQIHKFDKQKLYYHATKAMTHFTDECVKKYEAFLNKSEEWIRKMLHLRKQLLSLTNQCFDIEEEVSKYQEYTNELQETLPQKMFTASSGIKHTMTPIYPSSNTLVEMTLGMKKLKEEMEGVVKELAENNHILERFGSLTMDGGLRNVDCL

Serine/threonine-protein kinase MARK2 (Homo sapiens), sequence (Q7KZI7 whole entry, the tested form may be a part): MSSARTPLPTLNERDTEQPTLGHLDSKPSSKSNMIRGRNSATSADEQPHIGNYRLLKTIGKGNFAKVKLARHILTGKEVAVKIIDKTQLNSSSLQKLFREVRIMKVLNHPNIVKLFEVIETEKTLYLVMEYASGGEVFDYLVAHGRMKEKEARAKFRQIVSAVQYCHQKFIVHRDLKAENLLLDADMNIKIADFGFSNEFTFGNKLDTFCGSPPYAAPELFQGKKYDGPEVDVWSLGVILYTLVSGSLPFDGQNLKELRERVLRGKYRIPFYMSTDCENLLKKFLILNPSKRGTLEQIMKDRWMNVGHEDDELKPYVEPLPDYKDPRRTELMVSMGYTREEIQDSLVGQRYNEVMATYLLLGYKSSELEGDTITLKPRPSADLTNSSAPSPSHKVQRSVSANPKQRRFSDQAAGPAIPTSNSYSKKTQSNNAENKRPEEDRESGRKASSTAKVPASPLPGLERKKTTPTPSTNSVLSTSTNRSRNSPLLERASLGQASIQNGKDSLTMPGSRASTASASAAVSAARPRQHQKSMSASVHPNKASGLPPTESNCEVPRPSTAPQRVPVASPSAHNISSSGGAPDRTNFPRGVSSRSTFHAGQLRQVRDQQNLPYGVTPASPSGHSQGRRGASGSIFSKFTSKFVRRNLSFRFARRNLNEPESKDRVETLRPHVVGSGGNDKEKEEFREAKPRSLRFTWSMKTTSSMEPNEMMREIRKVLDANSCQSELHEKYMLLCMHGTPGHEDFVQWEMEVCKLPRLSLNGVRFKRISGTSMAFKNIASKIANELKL
PAS domain-containing serine/threonine-protein kinase (Homo sapiens), sequence (Q96RG2 whole entry, the tested form may be a part, canonical isoform): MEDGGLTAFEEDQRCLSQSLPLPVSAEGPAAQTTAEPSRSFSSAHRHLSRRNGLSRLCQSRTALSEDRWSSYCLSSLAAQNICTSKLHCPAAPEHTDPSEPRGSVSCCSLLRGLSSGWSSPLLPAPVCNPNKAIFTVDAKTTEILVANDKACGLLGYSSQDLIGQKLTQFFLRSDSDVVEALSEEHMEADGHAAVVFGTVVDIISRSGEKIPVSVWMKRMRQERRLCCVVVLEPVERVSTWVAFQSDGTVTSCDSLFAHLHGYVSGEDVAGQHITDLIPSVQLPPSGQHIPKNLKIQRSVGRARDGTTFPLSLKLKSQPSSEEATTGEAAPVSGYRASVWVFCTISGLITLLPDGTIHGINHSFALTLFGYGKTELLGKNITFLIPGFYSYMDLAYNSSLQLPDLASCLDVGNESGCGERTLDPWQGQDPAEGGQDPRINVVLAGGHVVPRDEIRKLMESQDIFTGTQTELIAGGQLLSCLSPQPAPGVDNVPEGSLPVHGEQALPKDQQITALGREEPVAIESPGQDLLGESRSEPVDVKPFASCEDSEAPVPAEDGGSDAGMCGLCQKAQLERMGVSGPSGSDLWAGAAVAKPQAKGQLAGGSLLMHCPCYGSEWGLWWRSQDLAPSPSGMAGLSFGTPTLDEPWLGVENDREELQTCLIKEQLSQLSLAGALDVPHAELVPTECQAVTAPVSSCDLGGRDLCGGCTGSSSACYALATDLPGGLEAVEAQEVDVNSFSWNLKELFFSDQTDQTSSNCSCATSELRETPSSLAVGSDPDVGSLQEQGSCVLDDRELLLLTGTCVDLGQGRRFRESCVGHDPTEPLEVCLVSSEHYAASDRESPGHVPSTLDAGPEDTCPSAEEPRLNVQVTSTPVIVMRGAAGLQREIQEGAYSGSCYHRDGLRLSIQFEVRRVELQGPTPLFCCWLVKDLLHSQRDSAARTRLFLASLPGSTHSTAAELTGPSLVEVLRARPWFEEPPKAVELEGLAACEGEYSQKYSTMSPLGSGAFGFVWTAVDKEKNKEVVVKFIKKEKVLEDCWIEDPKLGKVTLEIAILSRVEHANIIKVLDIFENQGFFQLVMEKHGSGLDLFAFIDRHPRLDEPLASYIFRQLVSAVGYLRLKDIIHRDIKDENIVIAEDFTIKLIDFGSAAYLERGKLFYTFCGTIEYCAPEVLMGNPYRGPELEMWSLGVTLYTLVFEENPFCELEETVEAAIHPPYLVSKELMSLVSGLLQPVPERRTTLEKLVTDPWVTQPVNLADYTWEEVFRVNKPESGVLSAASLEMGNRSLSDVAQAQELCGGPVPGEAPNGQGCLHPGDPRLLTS

| Compound | inhibition [1] | inhibition [2] | inhibition [3] | inhibition [4] | inhibition [5] | inhibition [6] | inhibition [7] | inhibition [8] | inhibition [9] | inhibition [10] | inhibition [11] | inhibition [12] | inhibition [13] | inhibition [14] | inhibition [15] | inhibition [16] | inhibition [17] | inhibition [18] | inhibition [19] | inhibition [20] |
| --- | --- | --- | --- | --- | --- | --- | --- | --- | --- | --- | --- | --- | --- | --- | --- | --- | --- | --- | --- | --- |
| c1ccc(Nc2ncc(-c3ccccc3)o2)cc1 | 2.64% | -0.05% | -0.71% | 2.61% | 10.9% | 6.62% | 6.17% | 1.47% | 3.45% | -1.31% | -0.45% | 0.11% | 2.31% | 2.01% | 1.68% | 3.63% | 12.6% | 7.32% | 13.8% | 5.72% |
| CCn1c(-c2nonc2N)nc2ccc(F)cc21 | -0.64% | 1.69% | 0.49% | 6.81% | 7.3% | 7.81% | 12.6% | 0.08% | 1.85% | -0.12% | 0.34% | -0.77% | 4.99% | 2.78% | 4.45% | 4.96% | 8.41% | 7.14% | 12.5% | 5.18% |
| CN(C)CCCn1c(-c2nonc2N)nc2cnccc21 | 2.24% | -0.11% | -0.83% | 2.33% | 2.88% | 4.54% | 2.43% | 2.81% | 18.9% | -0.04% | 0.24% | -0.78% | 1.03% | 0.98% | -0.25% | 3.24% | 8.57% | -0.97% | 5.74% | 1.24% |
| COc1ccc2ncnc(Nc3ccc(OCc4ccccc4)cc3)c2c1 | 0.4% | -0.03% | 2.46% | 4.44% | 4.51% | 1.92% | 2.81% | 0.17% | 0.4% | -0.18% | 0.96% | 0.32% | 0.59% | 0.99% | 1.13% | 1.08% | 5.56% | 3.18% | 3.43% | 1.67% |
| FC(F)(F)c1ccc(-c2nn3ncccc3c2-c2ccnc(Nc3ccc4c(c3)OCCO4)n2)cc1 | 4.45% | 6.37% | 10.9% | 7.07% | 8.64% | 0.59% | 6.97% | 0.47% | 1.86% | 6.45% | 5.12% | 6.66% | 10.2% | 2.37% | 5.39% | -4.38% | 0.84% | -0.15% | 0.08% | 5.62% |
| CCS(=O)(=O)c1ccc(OC)c(Nc2nccc(N(C)c3ccc4c(C)n[nH]c4c3)n2)c1 | 3.54% | -0.44% | 0.34% | 6.38% | 6.76% | 6.39% | 4.62% | 1.18% | 1.44% | 0.05% | 0.56% | -0.02% | 0.25% | 1.5% | 1.32% | 3.91% | 23.5% | -0.54% | 7.47% | 2.62% |
| Cc1ccc2c(-c3ccnc(Nc4ccc5c(c4)OCCO5)n3)c(-c3ccc(C(F)(F)F)cc3)nn2n1 | 2.02% | 1.16% | 1.48% | 3.21% | 1.99% | 1.58% | 1.14% | -0.32% | 0.3% | 0.44% | 1.63% | 0.32% | 0.77% | 0.37% | 0.83% | 0.02% | -0.13% | 10.8% | 0.48% | 0.84% |
| COC(=O)c1cncc(/C=C/c2c(C)cc(O)cc2C)c1 | -0.07% | -0.51% | 1.51% | 1.77% | 4.16% | 4.23% | 6.97% | 1.57% | 1.55% | -0.56% | 0.09% | 0.93% | 3.35% | 1.73% | 2.57% | 19.2% | 84.3% | 5.81% | 20% | 1.26% |
| COC(=O)c1ccc2c(c1)C(=Cc1cc(Br)c(O)c(Br)c1)C(=O)N2 | 4.91% | -1.3% | -0.51% | 0.67% | 7.49% | 4.41% | 3.92% | 8.81% | 50.9% | 10.7% | 53.2% | 18.4% | 64.3% | 0.85% | 2.43% | 8.54% | 14.4% | 3.66% | 9.93% | 1.23% |
| CC(C)c1ccc2c(c1)NC(=O)/C2=N/Nc1ccc(S(N)(=O)=O)cc1 | -0.8% | 1.25% | 0.24% | -0.83% | 1.14% | 0.03% | 0.32% | 0.27% | -0.22% | -0.21% | 1.32% | 2.03% | 3.02% | 0.46% | 0.35% | 1.04% | 7.02% | 2.29% | 2.16% | -1% |
| COC(=O)Nc1nc2cc(Oc3ccc(NC(=O)Nc4cccc(Br)c4)cc3)ccc2[nH]1 | 0.27% | 0.17% | 1.67% | 3.04% | 4.55% | 3.62% | 2.45% | -0.51% | 0.21% | -0.42% | -0.13% | -0.57% | 0.5% | 1.32% | 1.31% | 7.8% | 11.9% | -0.32% | 7.96% | -1.34% |
| Cc1ccc(NC(=O)CC2CC2)cc1-c1ccc(C(=O)NCC2CC2)cc1 | 0.03% | -0.28% | 0.77% | 3.12% | 5.93% | 4.45% | 4.9% | 1.51% | 0.73% | -0.33% | 0.37% | 0.23% | 1.25% | 1.21% | 1.26% | 3.64% | 9.75% | 5.46% | 4.87% | 2.81% |
| Cc1cc(-c2ccccn2)cc(C)c1/C=C/c1cncc(-c2nn[nH]n2)c1 | 4.96% | -0.97% | -1.06% | 3.51% | 7% | 1.5% | 5.59% | 1.73% | 2.55% | 0.01% | -0.15% | 1.13% | 3.53% | 1.22% | 1.42% | 18.9% | 74.7% | 5.34% | 21.5% | 3.59% |
